Each structure is given as a SMILES string. About 1,900 (0.47%) of roughly 400,000 compounds were called active. Inconclusive results (about 14%) are left out. No rule for the calls is given here. Shown is part of a subset that was picked to be rich in actives.

The target of the test is Ataxin-2 (Homo sapiens) (UniProt Q99700). Description: qHTS for Inhibitors of ATXN expression. Format: functional.
Chain of Ataxin-2 (Homo sapiens) (Q99700 whole entry): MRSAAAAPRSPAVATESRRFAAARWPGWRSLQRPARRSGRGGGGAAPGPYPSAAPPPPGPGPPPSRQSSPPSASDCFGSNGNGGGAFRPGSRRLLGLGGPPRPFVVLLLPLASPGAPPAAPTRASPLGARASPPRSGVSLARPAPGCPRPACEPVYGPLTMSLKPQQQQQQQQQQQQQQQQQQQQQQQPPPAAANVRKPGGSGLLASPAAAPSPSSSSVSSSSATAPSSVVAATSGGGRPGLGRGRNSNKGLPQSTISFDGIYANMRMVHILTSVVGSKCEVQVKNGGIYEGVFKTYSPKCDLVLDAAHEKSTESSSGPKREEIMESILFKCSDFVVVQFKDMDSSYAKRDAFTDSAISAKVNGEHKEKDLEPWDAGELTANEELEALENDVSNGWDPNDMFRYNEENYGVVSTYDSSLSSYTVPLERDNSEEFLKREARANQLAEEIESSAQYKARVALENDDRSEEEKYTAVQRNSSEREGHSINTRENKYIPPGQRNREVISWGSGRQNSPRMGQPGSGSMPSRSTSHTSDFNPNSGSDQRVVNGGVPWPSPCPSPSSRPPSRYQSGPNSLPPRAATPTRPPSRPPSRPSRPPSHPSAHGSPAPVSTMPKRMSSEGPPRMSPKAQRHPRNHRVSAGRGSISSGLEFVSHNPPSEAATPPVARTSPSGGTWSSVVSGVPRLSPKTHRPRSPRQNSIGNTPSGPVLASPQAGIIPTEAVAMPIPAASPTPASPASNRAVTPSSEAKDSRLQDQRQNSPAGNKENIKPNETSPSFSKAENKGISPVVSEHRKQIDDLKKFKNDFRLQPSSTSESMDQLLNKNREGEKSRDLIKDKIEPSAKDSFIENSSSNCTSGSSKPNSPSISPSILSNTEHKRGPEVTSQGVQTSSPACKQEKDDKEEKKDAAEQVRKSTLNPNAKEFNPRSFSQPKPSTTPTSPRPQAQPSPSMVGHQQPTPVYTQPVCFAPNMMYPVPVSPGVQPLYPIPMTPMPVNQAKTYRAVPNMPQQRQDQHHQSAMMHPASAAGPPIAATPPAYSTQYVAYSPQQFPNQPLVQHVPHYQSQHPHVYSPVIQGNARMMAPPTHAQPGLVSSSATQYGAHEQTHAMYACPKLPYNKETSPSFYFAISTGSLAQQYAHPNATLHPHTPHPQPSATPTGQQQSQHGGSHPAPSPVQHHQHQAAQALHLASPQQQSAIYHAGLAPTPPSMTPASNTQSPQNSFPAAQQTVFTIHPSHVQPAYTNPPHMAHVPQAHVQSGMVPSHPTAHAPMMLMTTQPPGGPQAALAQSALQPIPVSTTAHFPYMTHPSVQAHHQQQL
For the compound `CCOC(=O)[C@]12Cc3cc(C)ccc3[C@H]1N(C(C)C)C(=O)c1ccccc12`, the Potency is 11.2 µM (active).
In the case of `Cc1n[nH]c2ccc(-c3cncc(OC[C@@H](N)Cc4c[nH]c5ccccc45)c3)cc12`, the Potency was 11.2 µM (active).
For `Cc1cccc(C)c1-n1nnnc1C(C1CC1)N1CCC2(CC1)C(=O)NCN2c1ccccc1` (stereo not given), the Potency is 39.8 µM (active).
Next, `Cc1cc(C)cc(N2C(=O)NC(=O)/C(=C/c3cccn3-c3ccc(Cl)cc3)C2=O)c1`: 39.8 µM (active).
For the compound `COc1cccc(C(c2nnnn2C2CCCC2)N2CCC3(CC2)C(=O)NCN3c2ccccc2)c1OC` (stereo not given), the Potency was 39.8 µM (active).
`Fc1ccc(CNCCc2ccc3c(c2)OCO3)cc1`: the Potency entry is “inactive”.
For the compound `Cc1cccc(-c2noc(-c3ccc4c(c3)OCO4)n2)c1`, the Potency entry was “inactive”.
As to `COc1ccc(C2CC(c3cccs3)=NN2c2nc(C)c(C(C)=O)s2)cc1OC` (stereo not given), the Potency entry was “inactive”.
As to `CNCCC(Oc1ccc(C(F)(F)F)cc1)c1ccccc1` (stereo not given), the Potency was 31.6 µM (active).
Regarding `Cc1oc(-c2ccccc2Cl)nc1CN1C(=O)CN=C(c2ccccc2)c2cc(Cl)ccc21`, the Potency was 44.7 µM (active).
Regarding `CCCCCCCSc1cc(OC)c(CCN(C)C)cc1OC`, the Potency was 39.8 µM (active).
Under `COc1ccc(-n2c(/C=C/c3ccc(O)c(O)c3)nc3ccccc3c2=O)cc1` stands “inactive”; under `CN1C(=O)C(=CNCCN2CCOCC2)C(=O)N(C)C1=S`, “inactive”.
On to `O=c1c2ccccc2nc(/C=C/c2ccc(O)cc2)n1-c1ccc(O)cc1`, for which the Potency result was “inactive”.
In the case of `COc1ccc(Br)cc1CNCCc1cccc(Cl)c1`, the Potency result is “inactive”.
With `NC(=O)c1cn(C2OC(CO)C(O)C2O)c2ncnc(N)c12` (stereo not given), the Potency was 0.316 µM (active).
Regarding `NS(=O)(=O)c1ccc(NC=C2C(=O)N(C3CCCCC3)C(=O)N(C3CCCCC3)C2=O)cc1`, the Potency is 39.8 µM (active).
Under `Cc1ccc([C@H]2C[C@H](O)[C@@H](n3cc(COC(=O)c4ccccc4)nn3)CN2CC2CCCCC2)cc1` stands 31.6 µM (active); under `COc1ccc(-n2c(/C=C/c3ccc(O)c(OC)c3)nc3ccccc3c2=O)cc1`, “inactive”.
Under `Cc1cc([N+](=O)[O-])c2ccccc2[n+]1[O-]` stands 31.6 µM (active); under `CC(C)Sc1nc2[nH]cnc(N)c-2n1`, “inactive”; under `CN1CCN(c2ccc([N+](=O)[O-])c3no[n+]([O-])c23)CC1`, 7.08 µM (active).
Turning to `COc1cccc(-n2c(/C=C/c3ccc(O)c(O)c3)nc3ccccc3c2=O)c1`, the Potency result was “inactive”.
Consider `CCCN=C1C(=O)C2=C(C(O)=C1C)N1CC3NC3[C@@]1(OC)C2COC(N)=O` (stereo not given in full), for which the Potency result was “inactive”.
`Cc1ccc(C[n+]2c(-c3ccc(C)cc3)cc(-c3ccc(C)cc3)cc2-c2ccc(C)cc2)cc1`: the Potency is 12.6 µM (active).
As to `Nc1c(C(=O)NCc2ccco2)c2nc3ccccc3nc2n1Cc1ccccc1`, the Potency result was “inactive”.
With `CC(C)(C)n1nnnc1C(c1cc2ccccc2o1)N1CCC2(CC1)C(=O)NCN2c1ccccc1` (stereo not given), the Potency was 39.8 µM (active).
Consider `CC[C@@]1(O)C(=O)OCc2c1cc1n(c2=O)Cc2cc3ccccc3nc2-1`, for which the Potency is 0.01 µM (active).
For the compound `O=C1NC(=O)N(CCc2ccc(F)cc2)C(=O)/C1=C/NNC(=O)c1ccncc1`, the Potency result was “inactive”.
With `COCCCn1c(N)c(C(=O)NCCC(C)C)c2nc3ccccc3nc21`, the Potency result was “inactive”.
Regarding `COc1ccc(Nc2cc(C)c3cc(NC(=O)c4ccccc4Cl)ccc3n2)cc1`, the Potency entry was “inactive”.
Regarding `Clc1ccc(C(Cn2ccnc2)OCc2csc3c(Cl)cccc23)c(Cl)c1` (stereo not given), the Potency is 28.2 µM (active).
`N=C(N)N/N=C/c1ccc(N(c2ccccc2)c2ccccc2)cc1`: the Potency entry was “inactive”.
Next, `O=[N+]([O-])c1ccc(Sc2nc3ccccc3o2)c([N+](=O)[O-])c1`: 25.1 µM (active); `Oc1nc2ccccc2n1C1CCN(C(c2ccccc2OC(F)(F)F)c2nnnn2-c2ccc3c(c2)OCCO3)CC1` (stereo not given): 39.8 µM (active).
With `CCCCN1C(=O)NC(=O)/C(=C(O)\C=C\c2c[nH]c3ccccc23)C1=O`, the Potency result is “inactive”.
Consider `CC[C@@H]1CN2CCc3cc(OC)c(OC)cc3[C@H]2C[C@@H]1C[C@@H]1NCCc2cc(O)c(OC)cc21`, for which the Potency is 0.0631 µM (active).
Next, `CCCCn1c(NC(=O)c2ccco2)c(C(=O)OCC)c2nc3ccccc3nc21`: “inactive”.
Turning to `CCC(=O)N1N=C2C3CCN(CC3)C2C1c1ccc(C)cc1` (stereo not given), the Potency entry is “inactive”.
With `CCCCn1c(NS(=O)(=O)c2ccc(C)cc2)c(C(=O)OCC)c2nc3ccccc3nc21`, the Potency result was “inactive”.
On to `Oc1nc2ccccc2n1C1CCN(C(CCc2ccccc2)c2nnnn2C2CCCCC2)CC1` (stereo not given), for which the Potency was 39.8 µM (active).
In the case of `Cc1nc2ccc(N3CCN(C)CC3)cc2nc1C`, the Potency entry was “inactive”.
For `COc1ccc(C(c2nnnn2Cc2ccccc2)N2CCC(n3c(O)nc4ccccc43)CC2)cc1` (stereo not given), the Potency is 15.8 µM (active).
In the case of `Cc1c(C)n(O)c2ccc3nonc3c12`, the Potency result was “inactive”.
Regarding `CCCCCn1c(=O)c(C(=O)NCc2ccccc2Cl)c(O)c2ccccc21`, the Potency entry was “inactive”.
In the case of `CC(=O)C12CC(C)=C(C)CC1CC1C3CCC4=CC(=O)CCC4(C)C3CCC12C` (stereo not given), the Potency result was “inactive”.
Under `O=C1NC(=O)N(CCc2ccccc2)C(=O)/C1=C(O)/C=C/c1c[nH]c2ccccc12` stands “inactive”.
On to `COCCOC(=O)c1c(N)n(Cc2ccco2)c2nc3ccccc3nc12`, for which the Potency entry was “inactive”.
On to `COc1cccc(C(c2nnnn2Cc2ccccc2)N2CCC3(CC2)C(=O)NCN3c2ccccc2)c1OC` (stereo not given), for which the Potency was 39.8 µM (active).
Regarding `CCN1C(=O)/C(=C/NNC(=O)c2ccncc2)C(=O)NC1=S`, the Potency result was “inactive”.
Turning to `CN(C)C(=O)Oc1ccc2nnc3ccnn3c2c1`, the Potency entry is “inactive”.
With `CCCCN1C(=O)/C(=C/NNC(=O)c2ccncc2)C(=O)NC1=S`, the Potency result was “inactive”.
Turning to `CC(C)CNC(=O)c1c(N)n(Cc2ccco2)c2nc3ccccc3nc12`, the Potency entry is “inactive”.
Under `O=C(Nc1cccc2ncccc12)c1ccccc1Cl` stands “inactive”; under `CC(C)CCNC(=O)c1c(N)n(CC2CCCO2)c2nc3ccccc3nc12` (stereo not given), “inactive”.
`CCCCNC(=O)c1c(N)n(CCCOC)c2nc3ccccc3nc12`: the Potency entry is “inactive”.
`COc1ccc(S(=O)(=O)Nc2ccccc2OC)cc1NN=C1C(=O)NC(=S)NC1=O`: the Potency was 39.8 µM (active).
In the case of `Cn1c(=O)c2c(nc(NN/C=C3/C(=O)NC(=S)N(C4CCCCC4)C3=O)n2C)n(C)c1=O`, the Potency result was “inactive”.
For `O=C(COc1ccccc1)N1CCN(CCN2C(=O)c3cccc4cccc(c34)C2=O)CC1`, the Potency entry is “inactive”.
Take `O=c1cc(C(F)(F)F)c2cc3c4c(c2o1)CCCN4CCC3`: the Potency result is “inactive”.

For the origin of these results see ChEMBL document CHEMBL1201862, “PubChem BioAssay data set” (2004).
